From PubChem BioAssay AID2546 (National Center for Advancing Translational Sciences (NCATS), 2010)
In all, about 310,000 compounds went through this assay and about 11,000 (3.5%) were called active. About 8% were inconclusive and are not listed. The sample as a whole holds a higher share of actives than the screen did. Values without a mark were called inactive. Calls come from the whole dose curve; as a rule, active = well fitted inhibition curve with a large enough effect; inconclusive = small, poorly fitted or top-dose-only effect, or effect the other way; inactive = flat fitted curve, though single readings scatter.

assay: VP16 counterscreen qHTS for inhibitors of ROR gamma transcriptional activity; settings: Drosophila S2 Gal4-VP16 UAS-luciferase, luminescence, 20 h; series mostly up to 53.6 µM; activity, negative = inhibition: at the top concentration; note: nearly all actives have a fitted effect of over 50% in size
Excerpt: NIH Molecular Libraries Probe Production Network [MLPCN]
NIH Chemical Genomics Center [NCGC]
Assay Provider: Dan Littman, New York University
The retinoic acid-related orphan receptor (ROR) gamma is a transcription factor that has a central role in the differentiation of Th17 cells, a subset of T helper cells that secrete the inflammatory cytokines IL-17, IL-17F, and IL-22. Th17 cells have been implicated in graft versus host disease, autoimmune disease and asthma. ROR gamma is induced in naive T helper cells in the presence of TGF-beta combined with IL-6, IL-21, or IL-23, and thereafter directs the expression of the Th17 lineage cytokines. To identify nonspecific inhibitors, a Drosophila Schneider cell line was stably transfected with two vectors: a gene expressing a fusion of the Gal4 DNA binding domain and VP16 transactivation domain under the control of the metallothionine promoter and a Photinus luciferase reporter regulated by the Gal4 binding site enhancer, UAS. […] Small molecule inhibitors that inhibit components common to the RORgt and VP16 assays, such as the Gal4 DNA binding domain or the UAS luciferase reporter, will be active in both assays and thus scored as nonspecific.
For screening, 600 cells in 4 uL/well were dispensed into white solid 1536-well plates (Grenier) using a solenoid-based dispenser. Following transfer of 23 nL compound or DMSO vehicle by a pin tool, the plates were incubated 1 hr at ambient temperature, and 1 uL/well copper sulfate (700 uM final concentration) was added. The plates were centrifuged 15 s at 1000 RPM and incubated 20 hr at ambient temperature. After addition of 1.5 uL Photinus luciferase detection reagent, the plates were incubated 10 min at ambient temperature and then read by a ViewLux (Perkin Elmer) to detect luminescence.
% is set by controls: 0 for no effect and ±100 for the full control effect; potency is the fitted concentration of half-maximal effect.

Row | SMILES | activity, negative = inhibition | Potency
1 | O=c1[nH]cnc2c1c(-c1ccccc1)cn2-c1ccc(F)cc1 | -8.72% | 
2 | C/C(=N\NC(=O)C(N)=O)c1ccc2c(c1)OCCO2 | -20.3% | 
3 | Cc1ccc(SCCSc2ncccn2)cc1 | -12% | 
4 | Cc1ccc(C)c(-n2c(SCC(=O)O)nc3sc4c(c3c2=O)CCCC4)c1 | -15.4% | 
5 | Cc1cc2c(c(=O)n1Cc1ccccc1)C1O[C@](CCCCN3C(=O)c4ccccc4C3=O)(Cc3ccccc31)O2 | -4.77% [at 10 µM] | 
6 | COC(=O)c1ccc2c(=O)n(CCN3CCOCC3)c(SCC(=O)Nc3cccc(OC)c3)nc2c1 | 8.75% | 
7 | O=C(NNS(=O)(=O)c1ccc(F)cc1)C1CCCCC1 | 8.02% | 
8 | COc1ccc(CCn2c(=N)c(C(=O)NCc3ccco3)cc3c(=O)n4cccc(C)c4nc32)cc1 | 5.42% | 
9 | CCOc1ccc(CN(C)C(=O)c2ccc(=O)[nH]c2)cc1 | 8.5% | 
10 | CCOc1ccc(N(CC)S(=O)(=O)c2cccc3nsnc23)cc1 | 3.67% | 
11 | COc1ccccc1CN1CCNC(=O)C1CC(=O)N(C)CC1CCOCC1 (stereo not given) | -6.75% | 
12 | COc1ccc(C(=O)NC(=S)N2CCCCC2c2cccnc2)cc1OC (stereo not given) |  | 17.8 µM (active)
13 | Fc1ccccc1CNC(=S)Nc1ccc(Cl)cc1 |  | 7.08 µM (active)
14 | CCOC(=O)c1ccc(NC(=O)Cc2cccs2)cc1 | 3.14% | 
15 | Cc1ccc(OCCOCCOc2ccc(Br)cc2/C=N\NC(=O)c2ccncc2)cc1 |  | 25.1 µM (active)
16 | COc1cc(OC)nc(S(C)(=O)=O)n1 | -27.7% | 
17 | Cc1ccc2c(cnn2C(=O)CCC(=O)NC2CCCC2)c1 | 2.56% | 
18 | CCNc1ncc2ncc(=O)n(Cc3cccc(OC)c3)c2n1 |  | 11.2 µM (active)
19 | S=c1[nH]nc(-c2ccncc2)n1/N=C/c1ccccc1Cl | 2.33% | 
20 | CN(C)c1ccc(-n2cccc2/C=C2/SC(=Nc3ccc(F)cc3)NC2=O)cc1 | 5.37% | 
21 | Cc1ccc(/C=C2\SC(=S)N(CCC(=O)Nc3ccc(O)cc3)C2=O)cc1 | 7.84% | 
22 | COc1cc(SC)ccc1C(=O)Nc1nc(C)cs1 |  | 3.98 µM (active)
23 | Cc1cccn2c(=O)c3cc(C(=O)NCCN4CCOCC4)c(=N)n(Cc4cccnc4)c3nc12 | -1.41% | 
24 | Clc1ccc(C(Cn2ccnc2)OCc2ccsc2Cl)c(Cl)c1 (stereo not given) |  | 15.8 µM (active)
25 | Cc1ccc2occ(/C=N/NC(=O)c3ccccc3C)c(=O)c2c1 | -18.9% | 
26 | Cc1c(C)c2ccc(OCC(=O)N3CCC(C(=O)O)CC3)c(C)c2oc1=O | -14.8% | 
27 | COc1ccc(NC(=O)CCN2C(=O)/C(=C/c3ccc4c(c3)OCO4)SC2=S)cc1 | -2.97% | 

Row | SMILES | activity, negative = inhibition | Potency
28 | CCNC(=O)CCc1nc(-c2ccc(C)cc2)no1 | 4.81% | 
29 | O=C(Nc1ccc(NC(=O)c2cccs2)cc1)c1ccc2ccccc2c1 | 4.21% | 
30 | COc1ccc(Oc2c(Cl)cnn(-c3ccccc3)c2=O)cc1 | -16.5% | 
31 | O=C(Nc1ccc(C(=O)N2CCCCC2)cc1)c1cccc([N+](=O)[O-])c1 | 19.8% | 
32 | O=C(O)CCCn1c(=O)c2cccn2c2ccc(F)cc21 | 2.07% | 
33 | COc1ccc(-c2c(C)cc3oc(=O)cc(-c4ccccc4)c3c2C)cc1F | 6.07% | 
34 | COc1ccccc1CCNC(=O)c1c(C)nn(CC(C)C)c1Cl | 22.8% | 
35 | O=C(N/N=C\C1CC=CCC1)c1ccc(Br)o1 (stereo not given) | -10.9% | 
36 | O=C(Nc1ccccc1N1CCCCC1)c1cccc(F)c1 | 4.09% | 
37 | C=CCNC(=S)N/N=C/c1ccc(OCc2ccccc2)cc1 | 11.6% | 
38 | Fc1ccc(-c2ccc(NCCN3CCOCC3)nn2)cc1 | -0.209% | 
39 | O=C(O)[C@@H]1CCCN1c1ncnc2sc3c(c12)CCC3 | -4.98% | 
40 | O=C(O)c1ccc(NC(=O)c2cn(-c3ccccc3)nc2-c2ccc(Cl)cc2)cc1 | -9.81% | 
41 | O=C(Nc1ccccc1C(F)(F)F)N1CCCC1c1cccnc1 (stereo not given) | -1.56% | 
42 | COCCN(C(=O)CCC(=O)Nc1nccs1)C(C(=O)NC(C)(C)C)c1ccc(Cl)cc1 (stereo not given) | 7.06% | 
43 | O=C(CC(O)(C(F)(F)F)C(F)(F)F)Nc1ccc(Cl)c(Cl)c1 |  | 5.01 µM (active)
44 | Cc1cc(C)cc(NC(=S)NCCc2c[nH]c3ccccc23)c1 |  | 12.6 µM (active)
45 | O=C(Nc1nnc(C2CC2)s1)c1ccccn1 |  | 4.47 µM (active)
46 | COc1ccc(C(=O)NC(=S)Nc2ccccc2N2CCN(S(C)(=O)=O)CC2)cc1OC | 0.0024% | 
47 | O=C(CN1CCN(Cc2ccccc2)CC1)Nc1ccc(F)c(F)c1 | 2.62% | 
48 | O=C(O)c1ccc(/C=N/NC(=O)c2ccc(Br)cc2)cc1 | -3.08% | 
49 | COc1cccc(NC(=O)CN(C)C(=O)Cc2ccc(Cl)cc2Cl)c1 | 12.1% | 
50 | O=C(c1cc(C(F)(F)F)cc(C(F)(F)F)c1)N1CCC[C@@]2(CCN(c3ccccn3)C2)C1 | -11.2% | 
51 | O=C(NCc1ccc(Cl)cc1)NCc1ccc(Cl)cc1 | 1.13% | 
52 | O=C(Nc1cccnc1)c1cc(Cl)ccc1Cl | -0.679% | 
53 | COc1cccc(CNC(=O)C2CCCN(c3ncnc4c3nc3n4CCCCC3)C2)c1 (stereo not given) | -0.486% | 
54 | CCc1ccc(NC(=O)CN2CCC(C(=O)c3ccc(OC)cc3)CC2)cc1 | 0.735% | 

Row | SMILES | activity, negative = inhibition | Potency
55 | CN(Cc1ccc(F)cc1Cl)S(=O)(=O)c1cccs1 | -4.3% | 
56 | CC(CC(=O)N1CCN(c2ccccc2)CC1)S(=O)(=O)c1ccc2c(c1)NC(=O)CS2 (stereo not given) | 0.387% | 
57 | O=C(Cc1ccccc1)N1N=C(c2ccncc2)CC1(O)C(F)(F)F (stereo not given) | -3.57% | 
58 | COc1ccc(C(CNC(=O)COc2ccccc2OC)N2CCCCC2)cc1 (stereo not given) | -0.743% | 
59 | O=C(CSc1nnc(-c2ccccc2O)o1)NC1CCCCC1 | -6.98% | 
60 | CCOC(=O)C1(Cc2ccccc2C)CCCN(C(=O)CCc2c(C)noc2C)C1 (stereo not given) | -7.72% | 
61 | CC1CC(C)CN(CCOc2cccc3ccccc23)C1 (stereo not given) | 0.773% | 
62 | O=C(CSCc1ccccc1)N1CCc2ccccc21 | -18% | 
63 | COc1cccc(N2C(=O)CN(Cc3ccccc3)C2=S)c1 | -3.18% | 
64 | COc1ccc(C(=O)CSc2nnc(COc3ccccc3)n2Cc2ccco2)cc1 | -4.45% | 
65 | Cc1cccc(C(=O)NC(=S)N2CCN(c3ccc([N+](=O)[O-])cc3)CC2)c1 |  | 1 µM (active)
66 | COc1ccc(NC(=O)N2CCC(Cc3ccccc3)CC2)cc1 | 4.74% | 
67 | COC(=O)Cc1ccc(Oc2ncc(C(F)(F)F)cc2Cl)cc1 | 5.94% | 
68 | Cc1nc2ccccc2cc1OCc1ccc(F)cc1 |  | 6.31 µM (active)
69 | CCOC(=O)c1c(S(=O)(=O)NCC(=O)Nc2ccc(C)cc2)c(C)n(C)c1C | 0.589% | 
70 | O=c1oc2ccccc2cc1-c1cn(-c2ccccc2)c(=S)[nH]1 |  | 1.78 µM (active)
71 | Cc1c2cnn(CC(=O)NCc3ccccn3)c(=O)c2c(C)n1Cc1ccc(Cl)cc1 | -2.27% | 
72 | O=C(NCCc1c[nH]c2ccccc12)C1CCN(Cc2ccc(Br)cc2)CC1 | -0.728% | 
73 | COc1cc(/C=N\NC(=O)C2C(=O)NCC2c2ccccc2)cc(OC)c1O (stereo not given) | -3.59% | 
74 | COC(=O)[C@]1(S(=O)(=O)c2ccccc2)C[C@@H]2ON=C(c3ccc(OC)cc3)[C@@H]2C1 | 5.28% | 
75 | COc1ccc(OCc2cc(C(=O)NCC3(C)COC3)no2)c(Cl)c1 | 22.6% | 
76 | O=C(NNC(=S)Nc1ccc(F)cc1)[C@H]1C[C@@H]1c1ccccc1 | -19.7% | 
77 | Cc1cccc(CS(=O)(=O)c2ncc(Cl)c(C(=O)Nc3ccc(F)cc3)n2)c1 |  | 3.16 µM (active)
78 | CC(C)CCN(C(=O)c1csnn1)C(C(=O)NC1CCCC1)c1ccccc1 (stereo not given) | 1.57% | 
79 | O=C(Nc1cccc(F)c1)NC1CCCCCCC1 | 17.7% | 
80 | CC(C)CC(=O)NC(=S)Nc1cc(C(=O)O)ccc1Cl | -1.81% | 
81 | CCc1cc(=O)oc2c(C)c(OCC(=O)N3CC[C@@]4(O)CCCC[C@H]4C3)ccc12 | -6.71% | 

Row | SMILES | activity, negative = inhibition | Potency
82 | COc1cc(NS(=O)(=O)c2ccc(N=Cc3c(C)[nH]n(-c4ccccc4)c3=O)cc2)nc(OC)n1 | -3.08% | 
83 | Cc1nc2sc3c(c2c(=O)n1NC(=O)CCl)CCCC3 | 0.993% | 
84 | COc1cc2c(cc1OC)C(c1ccccc1Br)NC(=O)C2 (stereo not given) | -3.64% | 
85 | Cc1ccc(/C=C2/SC(=S)N(CCC(=O)NCCCN3CCOCC3)C2=O)cc1 | 5.47% | 
86 | CCOC(=O)N1CCN(Cc2nc3cc(NC(=O)CC)ccc3n2CC)CC1 | 0.519% | 
87 | Cc1cc(/C=N/Nc2ccc([N+](=O)[O-])cn2)c(C)n1-c1cccc(C(=O)O)c1 | 15.8% | 
88 | CCCSc1nc2sc3c(c2c(=O)n1-c1ccc(OC)cc1)CCN(C)C3 | -0.0853% | 
89 | COc1ccc(Nc2cc(C)nc(-n3nc(C)cc3C)n2)cc1 |  | 1.12 µM (active)
90 | COc1ccccc1NC(=S)N1CCN(c2ccc(F)cc2)CC1 | -3.46% | 
91 | Cc1cccc(N2CCN(C(=O)c3cccc(N4C(=O)C5C6C=CC(C6)C5C4=O)c3)CC2)c1C (stereo not given) | -18.4% | 
92 | C=C(C)COc1ccc(-c2n[nH]c(C)c2-c2ccccc2OC)c(O)c1 |  | 14.1 µM (active)
93 | Cc1cc(-n2nc(C)cc2C)n2nc(C)c(-c3ccccc3)c2n1 | 7.94% | 
94 | Cn1c(-c2ccco2)nc2cc3ccccc3cc21 |  | 11.2 µM (active)
95 | CS(=O)(=O)c1sc(C(=O)NC(=S)Nc2ccc(OC(F)(F)F)cc2)c2c1C=CCC2 |  | 11.2 µM (active)
96 | CC(=O)Nc1cc(C(=O)O)ccc1S(=O)(=O)c1ccc(Cl)cc1 | 1.43% | 
97 | O=C(Nc1ccc(N2CCN(C(=O)c3ccccc3)CC2)c(Cl)c1)c1cccnc1 |  | 17.8 µM (active)
98 | Cc1cccc(/C(N)=N/OC(=O)c2ccccc2Cl)c1 |  | 5.01 µM (active)
99 | COc1ccc(C(=O)NCc2nnc(SCC(=O)NC3=NCCS3)n2C)cc1 | 2.32% | 
100 | Cc1cccc(NC(=O)c2cccnc2Cl)n1 | 6.9% | 
101 | COCCN1C(=O)C(=O)/C(=C(/O)c2ccc(S(=O)(=O)N3CCOCC3)cc2)C1c1ccc(OC)c(OC)c1 (stereo not given) | 1.7% | 
102 | O=S(=O)(/C=C/c1ccccc1)N1CCNCC1 | 4.26% | 
103 | COc1ccc(-c2cc(C(F)(F)F)nc(S(C)(=O)=O)n2)cc1OC |  | 5.62 µM (active)
104 | CC1CCN(C(=O)CCNC(=O)c2ccccc2)CC1 | -3.13% | 
105 | COc1ccc(-n2ncc3c(SCC(=O)NNC(C)=O)ncnc32)cc1 | -6.63% | 
